Inconclusive results are not listed. Active and inactive are the calls of the source. Rule for the calls, unless noted: active = hit-call score of the fitted dose curve at least 0.9, where 1 is the maximum; inconclusive = response in the unintended direction; inactive = score below 0.9.
Molecular target: PGR (gene 5241) (UniProt P06401)
Test: TOX21_PR_LUC_Followup_Agonist: Tox21 HEK293 Progesterone Receptor (PR) Agonism Luciferase Follow-Up Assay (AID 2283937; active = hit-call score of the fitted dose curve at least 0.9, where 1 is the maximum; inactive = score below 0.9)
In short: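 HEK293-PR-A-luc cells, pre-cultured 5 days in medium with 10% charcoal-stripped FBS, were seeded at 3,000 cells/well, rested 5 h at 37C, then exposed to compounds 16 h at 37C; luciferase read by ONE-Glo luminescence after 30 min.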

Chain of PGR (gene 5241) (P06401 whole entry, looked up): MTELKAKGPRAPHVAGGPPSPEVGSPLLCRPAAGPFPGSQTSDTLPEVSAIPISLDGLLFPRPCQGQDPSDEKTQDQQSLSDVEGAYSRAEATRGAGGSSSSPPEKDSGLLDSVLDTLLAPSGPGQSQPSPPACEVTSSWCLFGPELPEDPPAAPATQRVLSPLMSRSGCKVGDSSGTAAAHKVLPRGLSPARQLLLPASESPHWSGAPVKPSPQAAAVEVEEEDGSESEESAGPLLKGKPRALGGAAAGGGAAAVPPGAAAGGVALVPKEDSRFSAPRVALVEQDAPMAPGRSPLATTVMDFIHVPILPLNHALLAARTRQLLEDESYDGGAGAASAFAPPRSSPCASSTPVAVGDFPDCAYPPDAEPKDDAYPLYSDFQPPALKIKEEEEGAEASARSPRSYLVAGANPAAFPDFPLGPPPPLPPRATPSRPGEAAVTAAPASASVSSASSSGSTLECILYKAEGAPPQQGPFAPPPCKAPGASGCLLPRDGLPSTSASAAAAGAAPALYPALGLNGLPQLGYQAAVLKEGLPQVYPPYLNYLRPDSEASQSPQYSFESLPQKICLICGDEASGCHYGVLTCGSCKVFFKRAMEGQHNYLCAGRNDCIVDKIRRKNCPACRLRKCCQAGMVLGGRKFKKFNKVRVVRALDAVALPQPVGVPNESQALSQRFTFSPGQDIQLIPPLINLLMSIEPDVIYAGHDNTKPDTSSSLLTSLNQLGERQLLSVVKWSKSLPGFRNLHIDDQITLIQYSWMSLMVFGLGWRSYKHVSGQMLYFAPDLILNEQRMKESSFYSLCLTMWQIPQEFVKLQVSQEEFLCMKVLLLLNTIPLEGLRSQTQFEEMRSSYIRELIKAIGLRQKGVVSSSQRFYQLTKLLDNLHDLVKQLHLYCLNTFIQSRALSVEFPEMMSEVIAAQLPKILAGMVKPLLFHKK

SMILES | AC50 | outcome
CCN(CC)CC(=O)OCC(=O)[C@@]1(O)CC[C@H]2[C@@H]3CCC4=CC(=O)CC[C@]4(C)[C@H]3[C@@H](O)C[C@@]21C | 1.47 µM (active) | –
C[C@@H]1CC(=O)NN=C1c1ccc(NN=C(C#N)C#N)cc1 | – | inactive
CC(=O)O[C@H]1CC[C@@]2(C)C(=CC[C@@H]3[C@@H]2CC[C@]2(C)C(C(C)=O)=CC[C@@H]32)C1 | – | inactive
C[C@@H]1C[C@H]2[C@@H]3CCC4=CC(=O)C=C[C@]4(C)[C@@]3(F)[C@@H](O)C[C@]2(C)[C@@]1(O)C(=O)COC(=O)c1ccncc1 | 0.51 µM (active) | –
CCC(=O)Oc1ccc2c(c1)CC[C@@H]1[C@@H]2CC[C@@]2(C)[C@H]1C[C@@H](OC(=O)CC)[C@@H]2OC(=O)CC | 16.8 µM (active) | –
CC(=O)O[C@@H]1CC2C3CCc4cc(OC(=O)c5ccccc5)ccc4C3CCC2(C)[C@H]1OC(C)=O (stereo partly specified) | 20.1 µM (active) | –
COC(=O)C1=C(C)NC(C)=C(C(=O)OC(C)C)C1c1cccc2nonc12 (stereo unspecified) | – | inactive
CC(=O)OCC(=O)[C@H]1CC[C@H]2[C@@H]3CCC4=CC(=O)CC[C@]4(C)[C@H]3CC[C@]12C | 0.0297 µM (active) | –
CCC(=O)O[C@]1(C(=O)COC)[C@@H](C)C[C@H]2[C@@H]3CCC4=CC(=O)C=C[C@]4(C)C3(F)[C@@H](O)C[C@@]21C (stereo partly specified) | 0.0067 µM (active) | –
COC(=O)[C@@H]1CC2=CC(=O)CC[C@]2(C)[C@@]23O[C@@H]2C[C@@]2(C)[C@@H](CC[C@@]24CCC(=O)O4)[C@H]13 | – | inactive
C/C=C(/C(=C/C)c1ccc(OC(C)=O)cc1)c1ccc(OC(C)=O)cc1 | – | inactive
CC(=O)OCC(=O)[C@@]1(O)CC[C@H]2[C@@H]3CCC4=CC(=O)CC[C@]4(C)[C@H]3C(=O)C[C@@]21C | – | inactive
C[C@]12CCC(=O)C=C1CC[C@@H]1[C@@H]2[C@@H](O)C[C@@]2(C)[C@H]1CC[C@]2(O)C(=O)CO | 1.3 µM (active) | –
CC(C)(C)C(O)/C=C/c1ccc2c(c1)OCO2 (stereo unspecified) | – | inactive
CCCC(=O)OCOC(=O)C1=C(C)NC(C)=C(C(=O)OC)C1c1cccc(Cl)c1Cl (stereo unspecified) | – | inactive

Molecular target: PGR (gene 5241) (UniProt P06401)
Test: TOX21_PR_LUC_Followup_Antagonist: Tox21 HEK293 Progesterone Receptor (PR) Antagonism Luciferase Follow-Up Assay (AID 2283938);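 note: curve fitted upward as signal gain over DMSO baseline despite antagonist label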
In short: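 Luciferase reporter in HEK293-PR-A-luc cells: 16 h compound treatment at 37C, ONE-Glo luminescence detection, DMSO as negative control and baseline.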

SMILES | outcome | AC50
CCN(CC)CC(=O)OCC(=O)[C@@]1(O)CC[C@H]2[C@@H]3CCC4=CC(=O)CC[C@]4(C)[C@H]3[C@@H](O)C[C@@]21C | inactive | –
C/C=C1\C(=O)C[C@H]2[C@@H]3CCC4=CC(=O)CC[C@]4(C)[C@H]3CC[C@]12C | inactive | –
C[C@@H]1CC(=O)NN=C1c1ccc(NN=C(C#N)C#N)cc1 | – | 3.22 µM (active)
CC(=O)O[C@H]1CC[C@@]2(C)C(=CC[C@@H]3[C@@H]2CC[C@]2(C)C(C(C)=O)=CC[C@@H]32)C1 | – | 9.14 µM (active)
CCC(=O)Oc1ccc2c(c1)CC[C@@H]1[C@@H]2CC[C@@]2(C)[C@H]1C[C@@H](OC(=O)CC)[C@@H]2OC(=O)CC | inactive | –
CC(=O)O[C@@H]1CC2C3CCc4cc(OC(=O)c5ccccc5)ccc4C3CCC2(C)[C@H]1OC(C)=O (stereo partly specified) | – | 1.05 µM (active)
COC(=O)C1=C(C)NC(C)=C(C(=O)OC(C)C)C1c1cccc2nonc12 (stereo unspecified) | – | 18.1 µM (active)
CC(=O)OCC(=O)[C@@]1(O)[C@H](C)C[C@H]2[C@@H]3CCC4=CC(=O)C=C[C@]4(C)[C@@]3(F)[C@@H](O)C[C@@]21C | inactive | –
CC(=O)OCC(=O)[C@H]1CC[C@H]2[C@@H]3CCC4=CC(=O)CC[C@]4(C)[C@H]3CC[C@]12C | inactive | –
CCC(=O)O[C@]1(C(=O)COC)[C@@H](C)C[C@H]2[C@@H]3CCC4=CC(=O)C=C[C@]4(C)C3(F)[C@@H](O)C[C@@]21C (stereo partly specified) | inactive | –
CCCC(=O)O[C@]1(C(=O)CO)CC[C@H]2[C@@H]3CCC4=CC(=O)CC[C@]4(C)[C@H]3[C@@H](O)C[C@@]21C | inactive | –
COC(=O)[C@@H]1CC2=CC(=O)CC[C@]2(C)[C@@]23O[C@@H]2C[C@@]2(C)[C@@H](CC[C@@]24CCC(=O)O4)[C@H]13 | inactive | –
C/C=C(/C(=C/C)c1ccc(OC(C)=O)cc1)c1ccc(OC(C)=O)cc1 | – | 14.7 µM (active)
C/C=C1/C(=O)C[C@H]2[C@@H]3CCC4=CC(=O)CC[C@]4(C)[C@H]3CC[C@]12C | inactive | –
CC(=O)OCC(=O)[C@@]1(O)CC[C@H]2[C@@H]3CCC4=CC(=O)CC[C@]4(C)[C@H]3C(=O)C[C@@]21C | inactive | –
C[C@]12CCC(=O)C=C1CC[C@H]1[C@@H]3CC[C@](O)(C(=O)CO)[C@@]3(C)C[C@H](O)[C@@]12F | inactive | –
CC(C)(C)C(O)/C=C/c1ccc2c(c1)OCO2 (stereo unspecified) | inactive | –
CCCC(=O)OCOC(=O)C1=C(C)NC(C)=C(C(=O)OC)C1c1cccc(Cl)c1Cl (stereo unspecified) | inactive | –

Test system: not listed separately
Test: TOX21_PR_LUC_Followup_Antagonist_viability: Viability Assessment in the Tox21 HEK293 Progesterone Receptor (PR) Antagonism Luciferase Follow-Up Assay (AID 2283940)
In short: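 HEK293-PR-A-luc cells, precultured 5 days in assay medium with 10% charcoal-stripped FBS, were seeded at 3,000 cells/well, treated with compounds in DMSO for 16 h at 37C, and viability was read as cellular ATP by CellTiter-Glo luminescence.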

SMILES | outcome
CCN(CC)CC(=O)OCC(=O)[C@@]1(O)CC[C@H]2[C@@H]3CCC4=CC(=O)CC[C@]4(C)[C@H]3[C@@H](O)C[C@@]21C | inactive
C/C=C1\C(=O)C[C@H]2[C@@H]3CCC4=CC(=O)CC[C@]4(C)[C@H]3CC[C@]12C | inactive
C[C@@H]1CC(=O)NN=C1c1ccc(NN=C(C#N)C#N)cc1 | inactive
CC(=O)O[C@H]1CC[C@@]2(C)C(=CC[C@@H]3[C@@H]2CC[C@]2(C)C(C(C)=O)=CC[C@@H]32)C1 | inactive
C[C@@H]1C[C@H]2[C@@H]3C[C@H](F)C4=CC(=O)C=C[C@]4(C)[C@@]3(F)[C@@H](O)C[C@]2(C)[C@@]1(O)C(=O)CO | inactive
C[C@@H]1C[C@H]2[C@@H]3CCC4=CC(=O)C=C[C@]4(C)[C@@]3(F)[C@@H](O)C[C@]2(C)[C@@]1(O)C(=O)COC(=O)c1ccncc1 | inactive
CCC(=O)Oc1ccc2c(c1)CC[C@@H]1[C@@H]2CC[C@@]2(C)[C@H]1C[C@@H](OC(=O)CC)[C@@H]2OC(=O)CC | inactive
CC(=O)O[C@@H]1CC2C3CCc4cc(OC(=O)c5ccccc5)ccc4C3CCC2(C)[C@H]1OC(C)=O (stereo partly specified) | inactive
Clc1ccccc1CN1CCc2sccc2C1 | inactive
COC(=O)C1=C(C)NC(C)=C(C(=O)OC(C)C)C1c1cccc2nonc12 (stereo unspecified) | inactive
CC(=O)OCC(=O)[C@@]1(O)[C@H](C)C[C@H]2[C@@H]3CCC4=CC(=O)C=C[C@]4(C)[C@@]3(F)[C@@H](O)C[C@@]21C | inactive
CC(=O)OCC(=O)[C@H]1CC[C@H]2[C@@H]3CCC4=CC(=O)CC[C@]4(C)[C@H]3CC[C@]12C | inactive
CCC(=O)O[C@]1(C(=O)COC)[C@@H](C)C[C@H]2[C@@H]3CCC4=CC(=O)C=C[C@]4(C)C3(F)[C@@H](O)C[C@@]21C (stereo partly specified) | inactive
COC(=O)[C@@H]1CC2=CC(=O)CC[C@]2(C)[C@@]23O[C@@H]2C[C@@]2(C)[C@@H](CC[C@@]24CCC(=O)O4)[C@H]13 | inactive
C/C=C(/C(=C/C)c1ccc(OC(C)=O)cc1)c1ccc(OC(C)=O)cc1 | inactive
C/C=C1/C(=O)C[C@H]2[C@@H]3CCC4=CC(=O)CC[C@]4(C)[C@H]3CC[C@]12C | inactive
CC(=O)OCC(=O)[C@@]1(O)CC[C@H]2[C@@H]3CCC4=CC(=O)CC[C@]4(C)[C@H]3C(=O)C[C@@]21C | inactive
CC(C)(C)C(O)/C=C/c1ccc2c(c1)OCO2 (stereo unspecified) | inactive

Source: PubChem BioAssay (EPA / NIEHS)
